In the library only some 14% were active in any assay of this set; here they are far more common.
HCMV antiviral = blocks human cytomegalovirus replication. HFF cells, HCMV-luciferase reporter, 72 h; hits give low values. activity change, negative = inhibition, % at 57.5 µM. actives 4.5% (n = 410,000); in the data active means activity change below about -60%; inconclusive means no clear call, values can overlap the other calls; inactive means above about -39%
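Two compound doses tested in HFFs infected with HCMV-luciferase, MOI 1 PFU/cell, 72 h at 37C. Lysate luminescence read with OneGlo; data normalized against buffer-only and 10uM Salinomycin inhibitor controls.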
MARV entry inh = inhibitors of Marburg virus binding or cell entry; Marburg virus pseudotyped entry inhibition, cell reporter; Potency, µM (doses to about 37.8 µM), for the others: at the top dose activity change, negative = inhibition, actives largely listed as inhibitors; actives 1.8% (n = 300,000); AID 540276; calls by dose curve; tested in HEK293 cells; further: potency means the concentration at half of the fitted maximal effect
LASV entry inh = blocks Lassa virus binding to or entry into cells. Potency, µM (doses to about 37.9 µM), inactives show at the top dose activity change, negative = inhibition, hits mostly inhibitors. actives 1.2% (n = 300,000). Lassa virus pseudotype entry inhibition, cell reporter; calls by dose curve; tested in HEK293 cells; further: potency means the concentration at half of the fitted maximal effect; nearly all actives have a fitted effect of over 50% in size
HCV inhibitor = blocks hepatitis C virus; Huh7.5.1 HCVcc-Cre infection, luciferase reporter, 44 h; Potency, µM (top dose mostly 41.8 µM), inactives show at the top dose activity change, negative = inhibition, hits mostly inhibitors; actives 3.4% (n = 340,000); AID 651820; further: potency means the concentration at half of the fitted maximal effect
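A cell-based infection assay in which seeded cells (1,000 per well) receive test compound after 4 h, are inoculated with HCVcc-Cre at approximately 0.5 moi, and are incubated 44 h before luminescence detection.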
Pf growth 96h = inhibits malaria parasite growth, 96 h; actives 6.9% (n = 320,000); Potency, µM (doses to about 28.7 µM), without a hit: at the highest dose activity change, negative = inhibition, actives largely listed as inhibitors; P. falciparum luciferase reporter growth, 96 h; further: potency means the concentration at half of the fitted maximal effect
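Two-generation exposure (96 h) targets delayed-death phenotype. Reporter parasites carrying integrated firefly luciferase, in red cells at 2% hematocrit and 0.05% parasitemia final, kept at 37 C, 5% CO2; luminescence loss indicates inhibition.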
Pf growth 48h = inhibits P. falciparum growth in the first generation, 48 h. Potency, µM (top dose mostly 28.7 µM), without a hit: at the highest dose activity change, negative = inhibition, actives largely listed as inhibitors. actives 5.9% (n = 310,000). P. falciparum luciferase growth in erythrocytes, 48 h. AID 504832; further: potency means the concentration at half of the fitted maximal effect
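In quantitative HTS format, infected erythrocytes bearing luciferase-reporter parasites were treated for a single generation at 37 C. Luminescence after adding detection reagent served as the growth measure.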
An asterisk follows results filed as active; ? = inconclusive; . = not tested or not shown; ! = not confirmed by another sample; [ ] = another dose, or the depositor's remark. Unless noted, the call rests on the fitted dose curve; in most records, active means well fitted inhibition curve with a large enough effect; inconclusive means small, poorly fitted or top-dose-only effect, or another doubt; inactive means no such curve, though single readings can be large or run the other way. On the % scale 0 is the no-effect control and ±100 the full control effect.

SMILES	HCMV antiviral	MARV entry inh	LASV entry inh	HCV inhibitor	Pf growth 96h	Pf growth 48h
O=C(ONC1=NCCCCC1)c1c(F)cccc1F	-1	?	-24%	?	-50%	13µM*
Oc1ccc(/C=N\Nc2nncc(-c3ccccc3)n2)cc1	-66*	.	.	?	2.3µM*	?
Cc1cc(Cl)ccc1NC(=O)CN1C(=O)COc2ccc(S(=O)(=O)N3CCC(C)CC3)cc21	16	.	12%[46.1 µM]	.	.	.
COc1ccccc1NC(=O)C(=O)N/N=C(\C)CC(=O)Nc1ccccn1	-34	.	.	-2%	39%	10%
CCOc1ccc(NC(=O)c2sc3nc4c(cc3c2N)CN(Cc2ccccc2)CC4)cc1	-14	-8%[46.1 µM]	20%[46.1 µM]	.	.	.
CC(=O)OC1C(OC(C)=O)N(C(C)=O)C(=O)N1C(C)=O (stereo not drawn)	-35	3%	2%	15%	9.3µM*	-4%
CCCSCCCNC(=O)c1ccc2nc(Cc3ccccc3)oc2c1	12	.	19%[46.1 µM]	.	.	.
NC(=O)CSc1nnc(COc2cccc3ccccc23)o1	-32	.	.	-5%	12µM*	3%
O=C(NCc1ccc(OC(F)(F)F)cc1)C1CC(c2c(Cl)cccc2Cl)=NO1 (stereo not drawn)	28	.	.	?	36%	1.3µM*
CC1(c2nc3ccccc3[nH]2)CCC(=O)N1Cc1ccc(F)cc1 (stereo not drawn)	7	.	.	.	.	.
C[C@H]1[C@@H](NS(=O)(=O)c2cccs2)CC[C@@]23CCCN2C(=O)CCC[C@@H]13	3	.	.	.	.	.
O=C(Nc1ccc(Cl)c([N+](=O)[O-])c1)C(Sc1ccccc1)c1ccccc1 (stereo not drawn)	-102*	?	?	?	?	13µM*
Cc1nc(Cl)c(C(=O)NCc2ccccc2)c(C)c1Cl	-70*	-5%	-1%	-1%	27%	2%
CCCCC1=CC2=CC(=O)C(C)(OC(=O)CC)C(=O)C2=CN1CCCCO (stereo not drawn)	?	.	.	19%	?	42%
O=C(N/N=C/C1CC=CCC1)c1ccc(Cl)cc1O (stereo not drawn)	2	7%	13%	-4%	2.3µM*	1%
COC(=O)c1sccc1NC(=O)c1c(F)c(F)c(F)c(F)c1F	?	?	?	13µM*	.	.
CCN(CCn1cccn1)Cc1cn[nH]c1-c1ccc(-c2ccccc2)cc1	61	.	.	4%	-2%	2.9µM*
C=CCNC(=O)CN1C(=O)CSc2ccc(S(=O)(=O)N3CCOCC3)cc21	-19	.	.	.	.	.
Cc1cc(C(=O)Nc2ccc(Cl)cc2)on1	-30	0%[46.1 µM]	10%[46.1 µM]	-6%	52%	10%
COC(=O)c1ccccc1NC(=O)c1ccccc1OC	8	-11%	-12%	11µM*	6%	9%
O=c1cc(-c2ccccc2)[nH]n1-c1ccccc1	-29	?	-6%[46.1 µM]	2%	.	.
O=C1C2CC=CCC2C(=O)N1SC(Cl)(Cl)Cl (stereo not drawn)	-74*	.	.	.	-17%	4%
CN(C(=O)CSc1cn(CC(=O)N2CCCCC2)c2ccccc12)c1ccccc1	-5	.	-1%[46.1 µM]	.	.	.
COc1ccc(CNC(=O)c2cc3ccccc3o2)cc1OC	-18	2%[46.1 µM]	?	?	13µM*	-8%
COc1ccc(/C=C/C(=O)O/N=C(\N)c2ccccn2)cc1OC	20	?	?	-12%	.	.
SMILES	HCMV antiviral	MARV entry inh	LASV entry inh	HCV inhibitor	Pf growth 96h	Pf growth 48h
CCc1cccc(C)c1NC(=O)c1cc(S(=O)(=O)NCc2ccccc2Cl)ccc1F	?	.	-2%[46.1 µM]	.	.	.
COc1cnc(-c2ccccc2)nc1Oc1ccccc1C	-20	?	-1%	-16%	?	?
Cc1nnc(SCC(=O)NC2CCCCCC2)n1C(C)C	25	.	.	5%	?	-10%
O=C(Nc1cccc(F)c1)Nc1ccc2c(c1)CCC2	18	?	?	-1%	1.7µM*	-8%
Fc1ccc2[nH]c3c(NCCN4CCOCC4)ncnc3c2c1	.	-29%	-21%	?	4.1µM*	3.3µM*
Cc1ccc(S(=O)(=O)Nc2ccccc2)cc1[N+](=O)[O-]	14	0%	0%	18%	.	.
O=S1(=O)c2c(F)cccc2O[C@@H](COCc2ccccc2)CN1CCc1ccc(F)cc1	-21	.	?	10µM*	.	.
Cc1nccc2c1[nH]c1ccccc12	13	?	0%	?	28%	6%
O=C(Nc1ccc(NC(=O)c2cccs2)cc1)c1ccc(Br)cc1	8	.	11%[46.1 µM]	.	.	.
CCOC(=O)c1cnc(-n2nc(C)cc2C)nc1NNc1nc(-c2ccccc2)cc(-c2ccccc2)n1	.	?	?	?	?	1.5µM*
Cc1cc(C(C)(C)C)cc(C)c1C[n+]1ccc2ccccc2c1	-96*	.	.	?	1.3µM*	1.2µM*
CC(C)CNC(=O)c1cccc(Cn2cc(Cl)cn2)c1	38	19%	6%	-3%	10µM*	-4%
O=c1c(-c2nc3ccccc3s2)cccn1Cc1ccc(Cl)c(Cl)c1	-63*	1%	4%	?	?	?
C=CCOc1c(CNc2nccs2)cccc1OCC	19	12%	2%	-6%	.	-18%
CC(C)(C)OC(=O)NCc1ccc(CNC(=O)c2[nH]cnc2C(=O)N[C@@H](Cc2ccccc2)C(=O)OC(C)(C)C)cc1	49	.	.	?	?	10µM*
NC(N)=NN=C(c1ccc(F)cc1)c1ccc(C(F)(F)F)cc1	-77*	?	10µM*	?	.	.
N#C/C(=C/c1cn(-c2ccccc2)nc1-c1cccc(OCc2ccccc2)c1)C(=O)NCCCn1ccnc1	16	11µM*	?	?	2.1µM*	4.7µM*
C=CCSc1cc(C)nc2c(-c3ccccc3)c(C)nn12	-38	?	2%	?	10µM*	?
COc1ccc(-c2cc(-c3c(O)c(OC)c4occc4c3OC)[nH]n2)cc1	113	?	-8%	32µM*	.	.
NC(=NCc1ccccc1)NC(=O)c1nc(Cl)c(N)nc1N	14	10µM*!	14%	-17%	.	.
